# Source: ChEMBL document CHEMBL2218924, “A broad activity screen in support of a chemogenomic map for kinase signalling research and drug discovery” (Biochem J, 2013)
# How the values were obtained:
# [1] = biological target: T1, Serine/threonine-protein kinase STK11 (Homo sapiens) (UniProt Q15831); conditions: at 1 µM
# T1 sequence (whole entry): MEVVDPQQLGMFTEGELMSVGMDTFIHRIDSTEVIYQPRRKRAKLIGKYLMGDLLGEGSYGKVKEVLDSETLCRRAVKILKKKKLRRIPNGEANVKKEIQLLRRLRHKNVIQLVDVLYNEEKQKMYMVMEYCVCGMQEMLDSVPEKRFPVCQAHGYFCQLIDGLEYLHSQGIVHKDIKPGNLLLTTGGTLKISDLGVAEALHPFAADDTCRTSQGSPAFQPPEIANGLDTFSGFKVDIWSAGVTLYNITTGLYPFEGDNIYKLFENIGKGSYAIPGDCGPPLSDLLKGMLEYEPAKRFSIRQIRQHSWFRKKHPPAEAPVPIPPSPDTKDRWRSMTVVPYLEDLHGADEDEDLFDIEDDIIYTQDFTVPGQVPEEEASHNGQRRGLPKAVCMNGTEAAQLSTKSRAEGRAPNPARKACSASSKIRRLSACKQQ
# [2] = biological target: T1, Serine/threonine-protein kinase STK11 (Homo sapiens); conditions: at 10 µM
# [3] = biological target: Tyrosine-protein kinase Lck (Homo sapiens) (UniProt P06239); conditions: at 1 µM
# Chain of Tyrosine-protein kinase Lck (Homo sapiens) (P06239 2-509 limits assumed): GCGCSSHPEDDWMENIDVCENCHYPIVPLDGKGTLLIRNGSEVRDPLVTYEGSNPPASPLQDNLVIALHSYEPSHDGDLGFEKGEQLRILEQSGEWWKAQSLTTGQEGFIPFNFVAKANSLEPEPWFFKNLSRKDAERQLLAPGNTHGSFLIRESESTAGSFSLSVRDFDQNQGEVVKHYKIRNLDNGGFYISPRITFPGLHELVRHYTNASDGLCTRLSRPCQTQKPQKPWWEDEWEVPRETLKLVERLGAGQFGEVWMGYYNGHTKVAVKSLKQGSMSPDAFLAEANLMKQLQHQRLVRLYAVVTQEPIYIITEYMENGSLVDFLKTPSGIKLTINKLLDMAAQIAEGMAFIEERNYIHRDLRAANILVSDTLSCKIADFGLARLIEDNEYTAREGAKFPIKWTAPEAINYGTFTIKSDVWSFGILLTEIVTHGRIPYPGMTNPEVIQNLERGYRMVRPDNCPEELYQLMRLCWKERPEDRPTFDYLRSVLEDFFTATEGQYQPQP
# [4] = biological target: Tyrosine-protein kinase Lck (Homo sapiens) (UniProt P06239); conditions: at 1 µM; remark: listed apart in the source
# [5] = biological target: Tyrosine-protein kinase Lck (Homo sapiens) (UniProt P06239); conditions: at 10 µM
# [6] = biological target: Tyrosine-protein kinase Lyn (Homo sapiens) (UniProt P07948); conditions: at 10 µM
# Chain of Tyrosine-protein kinase Lyn (Homo sapiens) (P07948 2-512 limits assumed): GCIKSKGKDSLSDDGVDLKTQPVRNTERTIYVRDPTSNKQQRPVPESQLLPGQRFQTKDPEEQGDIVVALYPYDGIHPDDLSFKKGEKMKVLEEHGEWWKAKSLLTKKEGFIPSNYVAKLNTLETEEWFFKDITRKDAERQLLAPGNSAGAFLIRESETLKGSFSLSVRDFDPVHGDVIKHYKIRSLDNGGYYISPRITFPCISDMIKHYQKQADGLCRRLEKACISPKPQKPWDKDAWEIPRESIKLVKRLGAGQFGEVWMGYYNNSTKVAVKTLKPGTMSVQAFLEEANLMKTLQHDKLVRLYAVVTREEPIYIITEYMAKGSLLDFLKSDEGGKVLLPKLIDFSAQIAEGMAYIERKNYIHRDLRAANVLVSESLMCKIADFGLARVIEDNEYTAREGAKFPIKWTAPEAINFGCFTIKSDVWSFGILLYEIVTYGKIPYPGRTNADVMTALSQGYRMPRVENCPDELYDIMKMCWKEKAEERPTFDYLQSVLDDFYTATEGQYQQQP
# [7] = biological target: MAP kinase-activated protein kinase 3 (Homo sapiens) (UniProt Q16644); conditions: at 1 µM
# Chain of MAP kinase-activated protein kinase 3 (Homo sapiens) (Q16644 whole entry, looked up): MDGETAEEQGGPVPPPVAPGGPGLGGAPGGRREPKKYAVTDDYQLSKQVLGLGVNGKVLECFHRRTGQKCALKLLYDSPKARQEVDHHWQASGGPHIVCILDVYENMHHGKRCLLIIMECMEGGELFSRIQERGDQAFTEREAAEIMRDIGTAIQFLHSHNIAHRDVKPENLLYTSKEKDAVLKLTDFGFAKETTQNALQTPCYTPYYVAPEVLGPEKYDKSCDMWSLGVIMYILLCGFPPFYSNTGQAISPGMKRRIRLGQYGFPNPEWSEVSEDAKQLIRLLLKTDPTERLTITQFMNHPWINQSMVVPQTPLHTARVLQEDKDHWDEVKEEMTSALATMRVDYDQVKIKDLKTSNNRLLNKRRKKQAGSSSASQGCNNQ
# [8] = biological target: MAP kinase-activated protein kinase 3 (Homo sapiens) (UniProt Q16644); conditions: at 10 µM
# [9] = biological target: Serine/threonine-protein kinase MARK1 (Homo sapiens) (UniProt Q9P0L2); conditions: at 1 µM
# Chain of Serine/threonine-protein kinase MARK1 (Homo sapiens) (Q9P0L2 whole entry, looked up): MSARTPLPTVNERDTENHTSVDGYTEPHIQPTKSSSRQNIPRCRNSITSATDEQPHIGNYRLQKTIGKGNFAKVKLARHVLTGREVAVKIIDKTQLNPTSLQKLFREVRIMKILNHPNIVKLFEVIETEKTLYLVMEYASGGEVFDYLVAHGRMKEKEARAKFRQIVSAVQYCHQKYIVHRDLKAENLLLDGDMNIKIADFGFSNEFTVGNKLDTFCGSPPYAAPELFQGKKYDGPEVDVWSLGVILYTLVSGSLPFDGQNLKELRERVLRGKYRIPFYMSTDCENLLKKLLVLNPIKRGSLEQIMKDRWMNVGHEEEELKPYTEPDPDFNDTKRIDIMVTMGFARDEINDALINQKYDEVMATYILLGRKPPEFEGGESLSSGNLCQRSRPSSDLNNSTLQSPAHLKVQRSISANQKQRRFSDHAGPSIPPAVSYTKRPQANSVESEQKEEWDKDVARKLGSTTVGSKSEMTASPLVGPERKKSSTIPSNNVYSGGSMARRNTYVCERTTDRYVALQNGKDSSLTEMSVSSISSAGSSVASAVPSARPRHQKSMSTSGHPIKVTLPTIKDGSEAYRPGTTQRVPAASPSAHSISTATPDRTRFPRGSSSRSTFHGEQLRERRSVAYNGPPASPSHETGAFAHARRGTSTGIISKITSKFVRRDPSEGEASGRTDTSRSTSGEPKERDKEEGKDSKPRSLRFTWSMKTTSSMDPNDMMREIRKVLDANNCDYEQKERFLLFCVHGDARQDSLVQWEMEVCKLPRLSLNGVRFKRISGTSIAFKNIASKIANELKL
# [10] = biological target: Serine/threonine-protein kinase MARK1 (Homo sapiens) (UniProt Q9P0L2); conditions: at 10 µM
# [11] = biological target: Serine/threonine-protein kinase 10 (Homo sapiens) (UniProt O94804); conditions: at 1 µM
# Chain of Serine/threonine-protein kinase 10 (Homo sapiens) (O94804 whole entry, looked up): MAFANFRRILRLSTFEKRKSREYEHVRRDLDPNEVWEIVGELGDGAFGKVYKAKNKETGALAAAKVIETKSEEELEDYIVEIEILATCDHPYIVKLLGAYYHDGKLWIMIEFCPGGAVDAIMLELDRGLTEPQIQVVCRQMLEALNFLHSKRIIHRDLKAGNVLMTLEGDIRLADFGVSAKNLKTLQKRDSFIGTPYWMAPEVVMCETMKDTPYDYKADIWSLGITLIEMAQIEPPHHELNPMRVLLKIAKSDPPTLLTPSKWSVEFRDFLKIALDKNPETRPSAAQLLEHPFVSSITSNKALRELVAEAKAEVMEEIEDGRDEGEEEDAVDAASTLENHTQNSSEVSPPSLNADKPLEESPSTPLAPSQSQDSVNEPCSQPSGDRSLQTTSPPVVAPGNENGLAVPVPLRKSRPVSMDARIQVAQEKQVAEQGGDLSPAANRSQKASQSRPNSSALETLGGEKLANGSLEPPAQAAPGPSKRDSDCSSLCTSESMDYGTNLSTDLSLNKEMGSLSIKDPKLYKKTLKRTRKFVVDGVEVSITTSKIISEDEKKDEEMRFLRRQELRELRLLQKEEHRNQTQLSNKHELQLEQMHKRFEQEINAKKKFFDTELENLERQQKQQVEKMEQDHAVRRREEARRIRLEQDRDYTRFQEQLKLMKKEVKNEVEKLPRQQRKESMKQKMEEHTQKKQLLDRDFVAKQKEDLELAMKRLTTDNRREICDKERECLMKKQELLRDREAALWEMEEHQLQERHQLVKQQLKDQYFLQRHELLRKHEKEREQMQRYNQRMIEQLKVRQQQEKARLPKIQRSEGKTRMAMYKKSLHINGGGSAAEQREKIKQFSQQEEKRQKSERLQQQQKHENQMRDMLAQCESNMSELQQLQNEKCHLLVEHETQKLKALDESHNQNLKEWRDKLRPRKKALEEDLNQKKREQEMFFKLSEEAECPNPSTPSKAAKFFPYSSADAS
# [12] = biological target: Serine/threonine-protein kinase 10 (Homo sapiens) (UniProt O94804); conditions: at 10 µM
# [13] = biological target: Tyrosine-protein kinase Lck (Homo sapiens) (UniProt P06239); conditions: at 10 µM; remark: listed apart in the source
# [14] = biological target: Tyrosine-protein kinase Lyn (Homo sapiens) (UniProt P07948); conditions: at 1 µM
# [15] = biological target: Mitogen-activated protein kinase 3 (Homo sapiens) (UniProt P27361); conditions: at 1 µM
# Chain of Mitogen-activated protein kinase 3 (Homo sapiens) (P27361 whole entry): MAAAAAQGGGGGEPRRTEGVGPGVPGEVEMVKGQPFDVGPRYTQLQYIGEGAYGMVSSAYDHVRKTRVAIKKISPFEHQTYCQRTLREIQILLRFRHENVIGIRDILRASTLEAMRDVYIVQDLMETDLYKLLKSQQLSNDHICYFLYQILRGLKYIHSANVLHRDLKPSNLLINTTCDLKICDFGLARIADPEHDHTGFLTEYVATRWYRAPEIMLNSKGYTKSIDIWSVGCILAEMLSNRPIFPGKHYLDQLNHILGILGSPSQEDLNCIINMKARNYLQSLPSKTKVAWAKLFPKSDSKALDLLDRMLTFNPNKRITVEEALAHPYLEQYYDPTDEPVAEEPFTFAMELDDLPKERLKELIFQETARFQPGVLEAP
# [16] = biological target: Mitogen-activated protein kinase 3 (Homo sapiens) (UniProt P27361); conditions: at 10 µM
# [17] = biological target: Mitogen-activated protein kinase 1 (Homo sapiens) (UniProt P28482); conditions: at 1 µM
# Chain of Mitogen-activated protein kinase 1 (Homo sapiens) (P28482 whole entry): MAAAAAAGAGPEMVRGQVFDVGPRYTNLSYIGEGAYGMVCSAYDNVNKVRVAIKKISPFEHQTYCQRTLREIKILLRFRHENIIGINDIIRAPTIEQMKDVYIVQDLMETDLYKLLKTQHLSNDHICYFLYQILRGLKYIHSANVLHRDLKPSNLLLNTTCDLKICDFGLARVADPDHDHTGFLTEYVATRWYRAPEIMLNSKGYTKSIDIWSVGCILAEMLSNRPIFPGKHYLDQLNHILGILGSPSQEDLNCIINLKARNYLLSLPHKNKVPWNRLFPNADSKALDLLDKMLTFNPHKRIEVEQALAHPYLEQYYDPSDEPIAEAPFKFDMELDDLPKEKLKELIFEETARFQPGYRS
# [18] = biological target: Mitogen-activated protein kinase 1 (Homo sapiens) (UniProt P28482); conditions: at 10 µM
# [19] = biological target: MAP kinase-activated protein kinase 2 (Homo sapiens) (UniProt P49137); conditions: at 1 µM
# Chain of MAP kinase-activated protein kinase 2 (Homo sapiens) (P49137 whole entry, looked up): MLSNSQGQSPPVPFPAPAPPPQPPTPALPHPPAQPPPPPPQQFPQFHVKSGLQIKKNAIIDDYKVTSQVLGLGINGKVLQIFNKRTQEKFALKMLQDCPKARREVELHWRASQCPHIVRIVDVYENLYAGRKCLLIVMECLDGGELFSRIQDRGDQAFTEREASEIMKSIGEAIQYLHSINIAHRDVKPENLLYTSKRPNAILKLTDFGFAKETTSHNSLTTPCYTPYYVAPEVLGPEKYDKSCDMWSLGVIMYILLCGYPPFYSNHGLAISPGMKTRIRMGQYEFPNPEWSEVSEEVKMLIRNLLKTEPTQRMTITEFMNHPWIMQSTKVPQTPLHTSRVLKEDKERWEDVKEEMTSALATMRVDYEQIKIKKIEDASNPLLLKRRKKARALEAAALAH
# [20] = biological target: MAP kinase-activated protein kinase 2 (Homo sapiens) (UniProt P49137); conditions: at 10 µM
structure (smiles),measurement,setting,value
O=C1c2ccccc2-c2nc3nnnn3nc21,residual activity,[1],108%
same,residual activity,[2],101%
same,residual activity,[3],134%
same,residual activity,[4],104%
same,residual activity,[5],124%
same,residual activity,[6],64%
same,residual activity,[7],105%
same,residual activity,[8],108%
same,residual activity,[9],107%
same,residual activity,[10],104%
Cc1cc(C)c(/C=C2\C(=O)Nc3ccccc32)[nH]1,residual activity,[7],140%
Oc1n[nH]c2nnc(-c3c(-c4ccccc4)nn4ccccc34)cc12,residual activity,[7],98%
c1cc(-c2cnn3cc(-c4ccc(OCCN5CCCCC5)cc4)cnc23)ccn1,residual activity,[1],101%
same,residual activity,[2],102%
same,residual activity,[11],37%
same,residual activity,[12],19%
same,residual activity,[3],23%
same,residual activity,[13],12%
same,residual activity,[4],44%
same,residual activity,[5],10%
same,residual activity,[14],14%
same,residual activity,[6],2%
same,residual activity,[15],101%
same,residual activity,[16],104%
same,residual activity,[8],84%
same,residual activity,[9],60%
same,residual activity,[10],16%
COc1ccc(CNc2nc(N(CCO)CCO)nc3c2ncn3C(C)C)cc1,residual activity,[7],110%
COc1ccc(OC)c2c(=S)c3ccccc3[nH]c12,residual activity,[7],100%
O=C(O)c1ccc2c3c1cccc3c(=O)n1c3ccccc3nc21,residual activity,[7],123%
c1ccc(-c2n[nH]c3c2oc2ccccc23)cc1,residual activity,[7],94%
O=C1Cc2c([nH]c3ccc([N+](=O)[O-])cc23)-c2ccccc2N1,residual activity,[7],75%
O=[N+]([O-])/C=C/c1ccc2c(c1)OCO2,residual activity,[1],105%
same,residual activity,[2],95%
same,residual activity,[11],104%
same,residual activity,[3],135%
same,residual activity,[4],94%
same,residual activity,[5],81%
same,residual activity,[14],90%
same,residual activity,[6],73%
same,residual activity,[15],78%
same,residual activity,[16],86%
same,residual activity,[17],106%
same,residual activity,[18],84%
same,residual activity,[19],84%
same,residual activity,[20],108%
same,residual activity,[7],93%
same,residual activity,[8],83%
same,residual activity,[9],91%
same,residual activity,[10],85%
COc1ccc2c(c1)/C(=C/c1cnc[nH]1)C(=O)N2,residual activity,[1],81%
same,residual activity,[2],24%
same,residual activity,[11],60%
same,residual activity,[12],19%
same,residual activity,[14],72%
same,residual activity,[6],17%
same,residual activity,[17],97%
same,residual activity,[18],35%
same,residual activity,[19],99%
same,residual activity,[20],99%
same,residual activity,[8],123%
same,residual activity,[9],32%
same,residual activity,[10],4%
CC(=O)O/N=C1\C(=C2\C(=O)Nc3cc(Br)ccc32)Nc2ccccc21,residual activity,[7],97%
NC(=O)c1ccc2[nH]c(-c3ccc(Oc4ccc(Cl)cc4)cc3)nc2c1,residual activity,[7],111%
O=c1cc(N2CCOCC2)oc2c1ccc1ccccc12,residual activity,[7],127%
CCn1cnc2c(Nc3cccc(Cl)c3)nc(N[C@@H]3CCCC[C@@H]3N)nc21,residual activity,[2],90%
same,residual activity,[11],60%
same,residual activity,[12],15%
same,residual activity,[3],27%
same,residual activity,[13],22%
same,residual activity,[4],61%
same,residual activity,[5],20%
same,residual activity,[14],6%
same,residual activity,[6],1%
same,residual activity,[15],49%
same,residual activity,[16],10%
same,residual activity,[17],62%
same,residual activity,[18],11%
same,residual activity,[7],115%
same,residual activity,[8],88%
same,residual activity,[9],77%
same,residual activity,[10],35%
O=c1c(-c2ccc(F)cc2)c(-c2ccncc2)[nH]n1-c1ccc(Cl)cc1,residual activity,[7],122%
O=C1NC(=O)c2cc(Nc3ccc(F)cc3)c(Nc3ccc(F)cc3)cc21,residual activity,[7],90%
O=c1[nH]c2ccccc2n1C1CCN(Cc2ccc(-c3nc4cc5[nH]cnc5cc4nc3-c3ccccc3)cc2)CC1,residual activity,[1],94%
same,residual activity,[2],97%
same,residual activity,[11],109%
same,residual activity,[12],90%
same,residual activity,[3],147%
same,residual activity,[13],125%
same,residual activity,[4],94%
same,residual activity,[5],44%
same,residual activity,[14],96%
same,residual activity,[6],53%
same,residual activity,[15],105%
same,residual activity,[16],67%
same,residual activity,[17],108%
same,residual activity,[18],107%
same,residual activity,[19],107%
same,residual activity,[20],103%
same,residual activity,[7],106%
same,residual activity,[8],90%
same,residual activity,[9],99%
same,residual activity,[10],90%
COC(=O)[C@@]1(O)C[C@H]2O[C@]1(C)n1c3ccccc3c3c4c(c5c6ccccc6n2c5c31)C(=O)NC4,residual activity,[1],97%
same,residual activity,[2],74%
same,residual activity,[11],3%
same,residual activity,[12],1%
same,residual activity,[3],2%
same,residual activity,[13],9%
same,residual activity,[4],6%
same,residual activity,[5],8%
same,residual activity,[14],3%
same,residual activity,[6],0%
same,residual activity,[15],10%
same,residual activity,[16],-1%
same,residual activity,[17],5%
same,residual activity,[18],-3%
same,residual activity,[19],0%
same,residual activity,[20],-6%
same,residual activity,[7],47%
same,residual activity,[8],2%
same,residual activity,[9],0%
same,residual activity,[10],0%
N/C(=N\[N+](=O)[O-])N/N=C\c1ccc(-c2cccc([N+](=O)[O-])c2)o1,residual activity,[11],94%
same,residual activity,[12],99%
same,residual activity,[3],77%
same,residual activity,[13],93%
same,residual activity,[4],96%
same,residual activity,[5],91%
same,residual activity,[14],79%
same,residual activity,[6],66%
same,residual activity,[15],94%
same,residual activity,[16],99%
same,residual activity,[8],88%
same,residual activity,[9],98%
same,residual activity,[10],85%
